Measurements reported in the supplement of paper PMC7393113.
Structures can show the parent of a compound that is named as a salt. ± gives the standard deviation of the averaged measurements.

System: iBMDM (immortalised mouse bone-marrow-derived macrophages), LPS-stimulated
Test: mitochondrial superoxide (MitoSOX fluorescence) fold increase over unstimulated control; higher = more LPS-induced mitochondrial ROS (less inhibition)
Details: inhibitor concentration: 500 nM, LPS: 100 ng/ml
Summary of the method: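 Immortalised mouse bone-marrow-derived macrophages in black 96-well plates were kept in phenol-red-free 1% FCS/DMEM for 20 h, pretreated 30 min with kinase inhibitors (500 nM), loaded with 1 μM MitoSox for 10 min and then given LPS (100 ng/ml). Fluorescence at excitation/emission 510/580 nm was read on a ClarioStar plate reader every 60 min for 4 h, with wells in triplicate. Mitochondrial superoxide is given as fold induction over untreated macrophages, averaged across replicates.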

SMILES	mitochondrial superoxide (time after LPS: 1 h)	mitochondrial superoxide (time after LPS: 2 h)	mitochondrial superoxide (time after LPS: 4 h)
CNC(=O)c1ccccc1Nc1nc(Nc2ccc(N3CCOCC3)cc2OC)ncc1Cl	1.12 ± 0.084	1.11 ± 0.056	1.23 ± 0.081
C[C@H](NC(=O)/C(C#N)=C/c1cccc(Br)n1)c1ccccc1	1.21 ± 0.039	1.368 ± 0.011	1.5 ± 0.04
CCc1ccc(/C=C2/SC(=S)NC2=O)cc1	1.137 ± 0.0067	1.22 ± 0.042	1.36 ± 0.0082
CCN1CCN(Cc2ccc(Nc3ncc(F)c(-c4cc(F)c5nc(C)n(C(C)C)c5c4)n3)nc2)CC1	1.13 ± 0.056	1.25 ± 0.02	1.36 ± 0.022
COC(=O)Nc1ccc(-c2nc(N3CCOCC3)c3cnn(C4CCN(C(=O)OC)CC4)c3n2)cc1	1.14 ± 0.026	1.13 ± 0.02	1.14 ± 0.024
Cc1cc2c(F)c(Oc3ncnn4cc(OC[C@@H](C)OC(=O)[C@H](C)N)c(C)c34)ccc2[nH]1	1.37 ± 0.023	1.46 ± 0.058	1.53 ± 0.016
CN(C)Cc1cccc(N=C(c2ccccc2)c2c(O)[nH]c3cc(C(N)=O)ccc23)c1	1.15 ± 0.031	1.15 ± 0.052	1.26 ± 0.07
CCC(=O)N1CCN(c2ccc(-n3c(=O)ccc4cnc5ccc(-c6cnc7ccccc7c6)cc5c43)cc2C(F)(F)F)CC1 [Torin 1]	1.14 ± 0.024	1.24 ± 0.033	1.35 ± 0.044
Cc1cc(Nc2cc(N3CCN(C)CC3)nc(/C=C/c3ccccc3)n2)n[nH]1	1.19 ± 0.044	1.21 ± 0.011	1.32 ± 0.03
CCCS(=O)(=O)Nc1ccc(F)c(C(=O)c2c[nH]c3ncc(-c4ccc(Cl)cc4)cc23)c1F [Vemurafenib (PLX4032, RG7204)]	1.159 ± 0.0019	1.16 ± 0.015	1.17 ± 0.029
Cn1cc(C2=C(c3ccc(Cl)cc3Cl)C(=O)NC2=O)c2ccccc21	1.46 ± 0.18	1.56 ± 0.22	1.68 ± 0.29
CN1CCN(c2ccc3nc(-c4c(N)c5c(F)cccc5[nH]c4=O)[nH]c3c2)CC1 [Dovitinib (TKI-258, CHIR-258)]	1.62 ± 0.087	1.7 ± 0.026	1.91 ± 0.073
O=c1c(-c2ccc(O)cc2)coc2cc(O)cc(O)c12 [Genistein]	1.22 ± 0.079	1.29 ± 0.058	1.36 ± 0.15
Cc1ccc(NC(=O)c2ccc(CN3CCN(C)CC3)cc2)cc1Nc1nc(-c2cccnc2)cs1 [Masitinib (AB1010)]	1.44 ± 0.013	1.52 ± 0.067	1.72 ± 0.12
CCc1cccc(CC)c1NC(=O)N1Cc2[nH]nc(NC(=O)c3ccc(N4CCN(C)CC4)cc3)c2C1	1.09 ± 0.027	1.24 ± 0.015	1.34 ± 0.099
Cc1cn(-c2cc(NC(=O)c3ccc(C)c(Nc4nccc(-c5cccnc5)n4)c3)cc(C(F)(F)F)c2)cn1 [Nilotinib (AMN-107)]	1.45 ± 0.049	1.53 ± 0.07	1.65 ± 0.1
C=CC(=O)Nc1cccc(Oc2nc(Nc3ccc(N4CCN(C)CC4)cc3OC)ncc2Cl)c1	1.42 ± 0.03	1.53 ± 0.052	1.68 ± 0.041
CC(=O)c1c(C)c2cnc(Nc3ccc(N4CCNCC4)cn3)nc2n(C2CCCC2)c1=O	1.45 ± 0.032	1.45 ± 0.037	1.49 ± 0.03
O=C1c2ccc(Nc3ccc(F)cc3F)cc2CCc2ccc(OC[C@H](O)CO)cc21 [Skepinone-L]	1.43 ± 0.05	1.41 ± 0.05	1.62 ± 0.049
CN(C)Cc1cccc(N=C(c2ccccc2)c2c(O)[nH]c3cc(C(=O)N(C)C)ccc23)c1	1.11 ± 0.069	1.141 ± 0.011	1.31 ± 0.037
O=S(=O)(c1cccc2cnccc12)N1CCCNCC1 [Fasudil (HA-1077) HCl]	1.03 ± 0.023	1.12 ± 0.041	1.31 ± 0.029
Cc1c(C(=O)N2CCOc3ccc(-c4ccc(N)nc4)cc3C2)ccc(S(C)(=O)=O)c1F	1.112 ± 0.0078	1.25 ± 0.064	1.32 ± 0.059

SMILES	mitochondrial superoxide (time after LPS: 1 h)	mitochondrial superoxide (time after LPS: 2 h)	mitochondrial superoxide (time after LPS: 4 h)
COc1cc2ncc(-c3ccccc3)nc2cc1OC [Tyrphostin AG 1296]	1.469 ± 0.014	1.47 ± 0.017	1.58 ± 0.021
O=C1NC(=O)C(=Cc2ccc(-c3ccc(F)cc3)o2)S1 (stereo in doubt)	1.28 ± 0.044	1.55 ± 0.089	1.65 ± 0.081
Cn1cc(-c2ccc3nnc(C(F)(F)c4ccc5ncccc5c4)n3n2)cn1	1.4 ± 0.062	1.44 ± 0.015	1.5 ± 0.019
Cc1c(CN2CCN(C(=O)[C@H](C)O)CC2)sc2c(N3CCOCC3)nc(-c3cnc(N)nc3)nc12	1.266 ± 0.011	1.44 ± 0.057	1.5 ± 0.061
CCS(=O)(=O)Nc1ccc2[nH]c(O)c(C(=Nc3ccc(CN4CCCCC4)cc3)c3ccccc3)c2c1 [Hesperadin]	1.1 ± 0.02	1.13 ± 0.031	1.28 ± 0.046
Cc1ccc(NC(=O)c2ccc(CN3CCN(C)CC3)cc2)cc1Nc1nccc(-c2cccnc2)n1 [Imatinib Mesylate (STI571)]	1.626 ± 0.013	1.76 ± 0.045	1.72 ± 0.03
Cc1c(NC(=O)OC[C@@H]2COCCN2)cn2ncnc(Nc3ccc4c(cnn4Cc4cccc(F)c4)c3)c12	1.57 ± 0.034	1.74 ± 0.077	1.9 ± 0.045
CCN1CCN(c2ccc(Nc3cc(N(C)C(=O)Nc4c(Cl)c(OC)cc(OC)c4Cl)ncn3)cc2)CC1	1.2 ± 0.021	1.24 ± 0.035	1.35 ± 0.06
Cc1cnc(NC(=O)Nc2cc(Br)c(C)cc2OC[C@@H]2CNCCO2)cn1	1.116 ± 0.011	1.262 ± 0.0098	1.55 ± 0.052
CC(C)(C#N)c1ccc(N2C(=O)OCc3cnc4ccc(-c5cnc6ccccc6c5)cc4c32)cc1	1.4 ± 0.039	1.48 ± 0.056	1.676 ± 0.013
Cc1cc(CN2CCN(c3c(Br)cnc4nc(-c5ccc(N6CCN(C)CC6)cc5)[nH]c34)CC2)no1	1.27 ± 0.038	1.4 ± 0.019	1.68 ± 0.13
NC1(C(=O)N[C@@H](CCO)c2ccc(Cl)cc2)CCN(c2ncnc3[nH]ccc23)CC1	1.38 ± 0.024	1.54 ± 0.046	1.61 ± 0.029
COc1ccc2c(c1)c(C1=C(c3c[nH]c4ccccc34)C(=O)NC1=O)cn2CCCN(C)C	1.23 ± 0.056	1.27 ± 0.043	1.36 ± 0.042
COc1cc2nccc(Oc3ccc(NC(=O)Nc4ccc(F)cc4F)c(F)c3)c2cc1OC	1.13 ± 0.036	1.27 ± 0.071	1.28 ± 0.13
O=C1NC(=O)/C(=C/c2cccc(C(F)(F)F)c2)S1	1.27 ± 0.052	1.35 ± 0.074	1.53 ± 0.05
Cc1ccc([N+](=O)[O-])cc1S(=O)(=O)N(C)/N=C/c1cnc2ccc(Br)cn12	1.17 ± 0.09	1.17 ± 0.015	1.21 ± 0.027
C=CC(=O)Nc1cccc(Nc2nc(Nc3ccc(Oc4ccnc(C(=O)NC)c4)cc3)ncc2F)c1	1.4 ± 0.018	1.49 ± 0.031	1.6 ± 0.023
C[C@H](Nc1ncnc2nc[nH]c12)c1cc2cccc(Cl)c2c(=O)n1-c1ccccc1	1.09 ± 0.045	1.2 ± 0.032	1.31 ± 0.023
CCn1c(-c2nonc2N)nc2c(C#CC(C)(C)O)ncc(OC[C@H]3CCCNC3)c21	1.3 ± 0.025	1.4 ± 0.027	1.49 ± 0.019
Cc1ccc(S(=O)(=O)C=CC#N)cc1	1.19 ± 0.044	1.19 ± 0.073	1.34 ± 0.095
CCn1cc(-c2ccnc3[nH]c(-c4cccc(CN(C)C)c4)cc23)c(-c2ccc(NC(=O)N(C)C)cc2)n1	1.27 ± 0.026	1.45 ± 0.047	1.71 ± 0.16
CNC(=O)c1cc(Oc2ccc(NC(=O)Nc3ccc(Cl)c(C(F)(F)F)c3)cc2)ccn1 [Sorafenib Tosylate]	1.6 ± 0.039	1.68 ± 0.099	1.73 ± 0.077

SMILES	mitochondrial superoxide (time after LPS: 1 h)	mitochondrial superoxide (time after LPS: 2 h)	mitochondrial superoxide (time after LPS: 4 h)
Fc1cc(-c2cccc3ncc(-c4cnn(C5CCNCC5)c4)nc23)cc(F)c1CN1CCOCC1	1.15 ± 0.05	1.45 ± 0.13	1.69 ± 0.04
CC(C)(C)n1nc(-c2ccc(Cl)cc2)c2c(N)ncnc21	1.11 ± 0.019	1.23 ± 0.074	1.31 ± 0.079
C=CC(=O)Nc1cc2c(Nc3ccc(F)c(Cl)c3)ncnc2cc1OCCCN1CCOCC1 [Canertinib (CI-1033)]	1.59 ± 0.093	1.55 ± 0.14	1.87 ± 0.084
Nc1nc(N)c(N=O)c(OCC2CCCCC2)n1	1.17 ± 0.03	1.25 ± 0.017	1.37 ± 0.074
CNC(=O)c1cc(Oc2ccc(NC(=O)Nc3ccc(Cl)c(C(F)(F)F)c3)cc2)ccn1 [Sorafenib]	1.48 ± 0.09	1.45 ± 0.032	1.66 ± 0.029
O=C(c1ccc(/C=C/c2n[nH]c3ccccc23)cc1)N1CCNCC1	1.09 ± 0.063	1.19 ± 0.067	1.33 ± 0.035
CN(C)C/C=C/C(=O)Nc1cc2c(Nc3ccc(F)c(Cl)c3)ncnc2cc1O[C@H]1CCOC1 [Afatinib (BIBW2992)]	1.54 ± 0.068	1.6 ± 0.047	1.77 ± 0.11
O=Nc1c(-c2c(O)[nH]c3cc(Br)ccc23)[nH]c2ccccc12	1.3 ± 0.081	1.43 ± 0.041	1.64 ± 0.067
C[C@@H]1COCCN1c1cc(C2(S(C)(=O)=O)CC2)nc(-c2cccc3[nH]ccc23)n1	1.19 ± 0.055	1.244 ± 0.0093	1.34 ± 0.052
COc1cc(Nc2ncc3c(n2)-c2ccc(Cl)cc2C(c2c(F)cccc2OC)=NC3)ccc1C(=O)O [Alisertib (MLN8237)]	1.37 ± 0.058	1.41 ± 0.035	1.46 ± 0.047
CNC(=O)c1cc(COc2nnc(Nc3ccc(Cl)cc3)c3ccoc23)ccn1 [Telatinib]	1.23 ± 0.036	1.33 ± 0.051	1.38 ± 0.11
CO[C@@H](C(=O)N1Cc2[nH]nc(NC(=O)c3ccc(N4CCN(C)CC4)cc3)c2C1)c1ccccc1	1.3 ± 0.035	1.38 ± 0.029	1.48 ± 0.038
CC(C)N(CCC(=O)c1ccc2ccccc2c1)Cc1ccccc1	1.31 ± 0.017	1.44 ± 0.11	1.69 ± 0.02
COc1cccc2cc(-c3nc([C@H]4CC[C@H](C(=O)O)CC4)n4ncnc(N)c34)[nH]c12	1.3 ± 0.046	1.39 ± 0.018	1.52 ± 0.017
O=C(c1cccc(Cl)c1F)N1CCN(Cc2cccc(Nc3nccs3)n2)CC1	1.15 ± 0.018	1.22 ± 0.048	1.37 ± 0.053
Cc1ccc(C(=O)Nc2cccc(C(F)(F)F)c2)cc1Nc1nc(-c2cccnc2)nc2c1cnn2C	1.23 ± 0.037	1.27 ± 0.013	1.38 ± 0.083
CN(C)CCOc1ccc(-c2nc(-c3ccncc3)c(-c3ccc4c(c3)CC/C4=N\O)[nH]2)cc1	1.07 ± 0.036	1.15 ± 0.075	1.31 ± 0.083
Cc1cc(Nc2cc(CN3CCOCC3)c3nc(C)c(Cc4ccc(Cl)cc4F)n3n2)n[nH]1	1.16 ± 0.062	1.23 ± 0.048	1.38 ± 0.035
Cc1cc(C)nc(NS(=O)(=O)c2ccc(NC(=S)NC(=O)COc3ccc(Br)cc3Cl)cc2)n1	1.42 ± 0.087	1.45 ± 0.1	1.61 ± 0.055
Cc1cnc(Nc2ccc(OCCN3CCCC3)cc2)nc1Nc1cccc(S(=O)(=O)NC(C)(C)C)c1	1.18 ± 0.14	1.33 ± 0.21	1.42 ± 0.22
CC1(COc2ccc3c(c2)ncn3-c2ccc3cccc(N4CCC(N)CC4)c3n2)COC1	1.04 ± 0.1	1.42 ± 0.11	1.66 ± 0.13
Clc1ccc(Nc2nnc(Cc3ccncc3)c3ccccc23)cc1 [Vatalanib (PTK787) 2HCl]	1.42 ± 0.075	1.5 ± 0.09	1.53 ± 0.057
